In PubChem BioAssay:
Results filed as inconclusive are left out. Active and inactive are the calls of the source.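 The calls were made as follows, unless noted: active = inhibition above 54%, about 3 SD of non-fluorescent compounds; inactive = the rest.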

Key:
[1] = rapamycin-like changes in RPL19A-GFP expression – cell-based, S. cerevisiae, multiplex flow cytometry, primary screen (AID 1862; in the data active = percent of DMSO control GFP below about 86%;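 also: lower values mimic rapamycin by blocking the RPL19A rise seen in DMSO cells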); conditions: S. cerevisiae RPL19A-GFP strain, flow cytometry fluorescence, 3 h; at 10 µM; stronger effect = lower value
[2] = TOR pathway GLN3 branch reporter MEP2-GFP changes – S. cerevisiae, multiplex flow cytometry, primary screen (AID 1867;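 active = GFP response, as percent of the DMSO control, above the screen-wide mean plus 3 SD, about 139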;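 also: median GFP channel fluorescence of barcode-gated MEP2-GFP cells measured by flow cytometry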); conditions: S. cerevisiae MEP2-GFP strain, 3 h, at 10 µM, stronger effect = higher value, 100% means same as DMSO wells
[3] = TOR pathway RTG branch CIT2 reporter changes – S. cerevisiae, GFP fusion, multiplex flow cytometry, primary screen (AID 1870;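 active = percent response above a set limit, the screen-wide mean plus 3 SD, cut at about 130% in these data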;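 also: barcoded CIT2-GFP strain pooled with four other GFP strains with rapamycin as positive control; median GFP fluorescence per well over plate mean of DMSO wells so 100% = DMSO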); conditions: S. cerevisiae CIT2-GFP expression, 3 h, at 10 µM, stronger effect = higher value
[4] = TOR pathway LAP4-GFP level changes – S. cerevisiae, multiplex flow cytometry, primary screen (AID 1873;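 active = GFP signal, as percent of the solvent control, above the screen mean plus 3 SD, about 149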); conditions: S. cerevisiae LAP4-GFP expression, 3 h, at 10 µM, stronger effect = higher value
[5] = yeast AGP1-GFP level changes, GLN3 branch – cell-based, multiplex flow cytometry, S. cerevisiae, primary screen (AID 1887;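 active = GFP signal above the screen-wide mean plus 3 SD, that is over about 124.5% of the solvent control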;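 also: AGP1-GFP fusion strain of S. cerevisiae within a five-strain barcoded multiplex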); conditions: 3 h, at 10 µM, stronger effect = higher value
[6] = reduced mouse 2C T cell binding to pMHC/ICAM-1 vesicles – MLPCN validation set, flow cytometry, LFA-1/ICAM-1 modulator project, pilot screen (AID 2523;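 active = response below a set limit, under 55% cells CD8-positive and vesicle-bound, and CD8 cells' 90th-percentile brightness under 279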;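 as to vesicle binding response: mean PE anti-B7-1 fluorescence of CD8+ cells relative to row control; 100% = QL9-loaded vesicles with DMSO vehicle in the same plate row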); conditions: 2C mouse CD8+ T cells, at 7 µM, stronger effect = lower value; double positive events: measured here: CD8+/vesicle+ event percentage
[7] = molecular target: Integrin beta-1 (Homo sapiens) + Integrin alpha-4 (Homo sapiens) (UniProt P13612+P05556); experiment: alpha4beta1 integrin LIBS antibody binding reduction – U937 cells, HUTS-21 mAb, flow cytometry, validation set, VLA-4 allosteric modulator project, pilot screen (AID 2674;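 active = inhibition above 50%, about 3 SD of the validation set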;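 also: antibody binding induced by the VLA-4 ligand LDV present at three times its Kd; 0% = LDV ligand with antibody and no compound and 100% = antibody without LDV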); conditions: HUTS-21 LIBS mAb binding, at 6.7 µM, stronger effect = higher value, binding induced by LDV ligand
[8] = calorie-restriction mimetic ROS inhibitors, yeast – validation compound set, pilot screen (AID 2706;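 active = superoxide response below 65% of plate, a cut near 3 SD across the whole screen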;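 also: yeast exposed to compound for one week at 30 degrees C before staining; 100% = mean of all compound wells on the same plate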); conditions: S. cerevisiae aging, superoxide DHE fluorescence; at 10 µM; stronger effect = lower value
[9] = molecular target: Beta-adrenergic receptor kinase 1 (Homo sapiens) (UniProt P25098); experiment: GRK2 binders displacing RNA aptamer, biochemical, validation, human GRK2, bead flow cytometry (AID 488806;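 active = aptamer binding inhibition above 30%, about 3 SD of noise from non-fluorescent compounds; inactive = inhibition at or below 30%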); conditions: bead-bound GRK2, FAM-aptamer displacement, at 10 µM, stronger effect = higher value
[10] = molecular target: Beta-2 adrenergic receptor (Homo sapiens) (UniProt P07550); experiment: agonist-induced loss of surface beta2AR – cell-based, FAP fluorogen, flow cytometry, validation set, pilot screen (AID 504459;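 active = percent response above 42, roughly 3 SD of non-fluorescent test compounds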;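 also: agonist-driven loss of surface beta2AR via internalization measured by FAP dye flow cytometry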); conditions: Am2.2-beta2AR cells, at 10 µM, stronger effect = higher value
[11] = molecular target: AP-2 complex subunit beta (Homo sapiens) (UniProt P63010); experiment: beta-arrestin/AP2 interaction blockers – biochemical, validation set, GST-AP2 beads, flow cytometry, pilot screen (AID 504541); conditions: FITC arrestin peptide, at 10 µM, stronger effect = higher value, AP2 beta2 appendage fragment, R879A mutant;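 also: AP2 carries R879A mutation and is captured from E. coli lysate; bead-bound FITC arrestin peptide fluorescence measuring arrestin peptide binding to AP2; 0% = DMSO wells and 100% = excess unlabeled arrestin peptide control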
[12] = cytosolic pH regulators acting via V-ATPase – S. cerevisiae, pHLuorin, HTS validation (AID 504600; in the data active = response above about 15%;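 also: plate controls were DMSO for no effect and reference compound for full effect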); conditions: V-ATPase proton transport, at 10 µM, stronger effect = higher value
[13] = system: anti-desmoglein-3 scFv antibody binding to human DSG3; experiment: blockers of pathogenic pemphigus antibody–desmoglein-3 binding – biochemical, validation compound set, bead-based, flow cytometry, pilot screen (AID 588368;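 active = binding below the plate cutoff, the plate median minus 3 SD, with a reading above zero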;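 also: signal is the median channel fluorescence of bead-bound GFP antibody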); conditions: Protein G beads, DSG3-Fc, scFv-GFP binding, at 10 µM, stronger effect = lower value
[14] = Nile Red efflux blockade in pump-expressing yeast – validation compound set, multiplex, phenotypic, pilot screen (AID 588506;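 active = efflux inhibition above 0.42, the validation set average plus 4 SD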;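 also: Nile Red retained in cells so higher fluorescence means more efflux inhibition; 0 = negative control wells and 1 = enniatin B 25 µM full block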); conditions: S. cerevisiae pump-expressing triplex, Nile Red efflux flow cytometry; at 10 µM; stronger effect = higher value; the pumps come from Candida albicans
[15] = molecular target: ATP-binding cassette sub-family B member 6 (Homo sapiens) (UniProt Q9NP58); experiment: blockers of ABCB6-driven porphyrin uptake – K562-ABCB6 cells, flow cytometry, validation set, pilot screen (AID 588550;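 active = inhibition above the screen-wide mean plus 3 SD, about 51%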;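 also: 0% = DMSO wells and 100% = benzethonium chloride 70 µM positive control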); conditions: K562-ABCB6 porphyrin accumulation, 1 h, at 10 µM, stronger effect = higher value
[16] = AML differentiation inducers, ER-HoxA9 marrow cells – cell-based, GFP/MAC1 double positive, flow cytometry, validation set, primary screen (AID 588685;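 active = differentiation response of at least 50%, scaled between solvent and reference control, from cells with both markers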;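 also: compound exposure lasts four days before antibody staining and flow analysis; 0% = DMSO wells and 100% = 5 µM fulvestrant positive control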); conditions: stronger effect = higher value, normalized: vehicle 0, fulvestrant 100

Sequence of ATP-binding cassette sub-family B member 6 (Homo sapiens) (Q9NP58 whole entry, looked up): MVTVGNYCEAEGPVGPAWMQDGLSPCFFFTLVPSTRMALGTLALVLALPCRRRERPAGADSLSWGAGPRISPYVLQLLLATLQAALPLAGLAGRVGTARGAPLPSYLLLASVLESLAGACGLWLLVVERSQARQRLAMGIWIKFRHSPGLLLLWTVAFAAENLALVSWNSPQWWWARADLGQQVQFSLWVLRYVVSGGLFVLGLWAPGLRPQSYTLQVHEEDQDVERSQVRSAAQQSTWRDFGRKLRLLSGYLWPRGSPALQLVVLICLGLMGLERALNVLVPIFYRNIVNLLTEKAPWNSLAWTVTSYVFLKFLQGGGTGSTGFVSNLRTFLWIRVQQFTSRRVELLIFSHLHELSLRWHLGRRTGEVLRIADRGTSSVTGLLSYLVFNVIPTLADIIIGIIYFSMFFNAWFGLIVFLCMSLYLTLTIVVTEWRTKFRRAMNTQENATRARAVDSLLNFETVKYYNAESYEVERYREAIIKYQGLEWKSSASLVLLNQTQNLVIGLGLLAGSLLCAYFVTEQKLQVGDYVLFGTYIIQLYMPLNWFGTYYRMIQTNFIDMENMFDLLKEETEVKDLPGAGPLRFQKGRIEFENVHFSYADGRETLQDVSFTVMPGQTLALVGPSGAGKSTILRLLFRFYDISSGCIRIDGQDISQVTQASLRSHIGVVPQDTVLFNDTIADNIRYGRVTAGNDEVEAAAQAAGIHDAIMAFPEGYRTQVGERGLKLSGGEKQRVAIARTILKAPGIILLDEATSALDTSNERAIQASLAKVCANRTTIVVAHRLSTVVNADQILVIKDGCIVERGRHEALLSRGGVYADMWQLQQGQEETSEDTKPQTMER
Sequence of Beta-2 adrenergic receptor (Homo sapiens) (P07550 whole entry, looked up, the tested form may be a part): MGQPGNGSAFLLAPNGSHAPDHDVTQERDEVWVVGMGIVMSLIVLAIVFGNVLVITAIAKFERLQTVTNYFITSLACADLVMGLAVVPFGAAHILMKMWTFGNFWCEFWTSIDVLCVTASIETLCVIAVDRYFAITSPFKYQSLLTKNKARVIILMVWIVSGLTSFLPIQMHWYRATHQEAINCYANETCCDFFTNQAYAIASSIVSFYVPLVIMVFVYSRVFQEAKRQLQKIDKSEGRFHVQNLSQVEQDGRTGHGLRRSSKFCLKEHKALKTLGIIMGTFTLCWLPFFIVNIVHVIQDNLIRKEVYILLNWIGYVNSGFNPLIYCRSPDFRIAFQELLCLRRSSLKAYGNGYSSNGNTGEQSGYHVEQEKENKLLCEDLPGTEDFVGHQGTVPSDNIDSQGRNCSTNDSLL
Sequence of Beta-adrenergic receptor kinase 1 (Homo sapiens) (P25098 whole entry, looked up): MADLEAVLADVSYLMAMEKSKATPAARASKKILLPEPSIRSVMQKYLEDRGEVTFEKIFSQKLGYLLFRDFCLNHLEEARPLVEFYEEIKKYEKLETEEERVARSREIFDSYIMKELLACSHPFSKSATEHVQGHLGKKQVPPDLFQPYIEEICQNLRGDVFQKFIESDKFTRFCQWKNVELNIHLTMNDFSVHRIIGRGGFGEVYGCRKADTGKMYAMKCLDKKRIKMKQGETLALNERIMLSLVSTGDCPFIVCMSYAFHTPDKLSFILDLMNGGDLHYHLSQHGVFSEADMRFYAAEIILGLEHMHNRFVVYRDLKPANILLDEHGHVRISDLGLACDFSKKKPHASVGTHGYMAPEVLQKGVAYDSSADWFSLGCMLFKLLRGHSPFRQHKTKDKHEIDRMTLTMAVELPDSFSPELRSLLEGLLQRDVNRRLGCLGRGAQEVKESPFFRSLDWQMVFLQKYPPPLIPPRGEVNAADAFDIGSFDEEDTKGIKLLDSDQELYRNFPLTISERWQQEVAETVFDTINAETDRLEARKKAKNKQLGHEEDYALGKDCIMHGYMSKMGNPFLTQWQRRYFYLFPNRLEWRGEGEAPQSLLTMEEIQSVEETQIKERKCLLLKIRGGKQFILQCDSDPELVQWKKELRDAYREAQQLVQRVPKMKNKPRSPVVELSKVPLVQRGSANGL
Sequence of Integrin beta-1 (Homo sapiens) + Integrin alpha-4 (Homo sapiens) (P05556 whole entry, looked up): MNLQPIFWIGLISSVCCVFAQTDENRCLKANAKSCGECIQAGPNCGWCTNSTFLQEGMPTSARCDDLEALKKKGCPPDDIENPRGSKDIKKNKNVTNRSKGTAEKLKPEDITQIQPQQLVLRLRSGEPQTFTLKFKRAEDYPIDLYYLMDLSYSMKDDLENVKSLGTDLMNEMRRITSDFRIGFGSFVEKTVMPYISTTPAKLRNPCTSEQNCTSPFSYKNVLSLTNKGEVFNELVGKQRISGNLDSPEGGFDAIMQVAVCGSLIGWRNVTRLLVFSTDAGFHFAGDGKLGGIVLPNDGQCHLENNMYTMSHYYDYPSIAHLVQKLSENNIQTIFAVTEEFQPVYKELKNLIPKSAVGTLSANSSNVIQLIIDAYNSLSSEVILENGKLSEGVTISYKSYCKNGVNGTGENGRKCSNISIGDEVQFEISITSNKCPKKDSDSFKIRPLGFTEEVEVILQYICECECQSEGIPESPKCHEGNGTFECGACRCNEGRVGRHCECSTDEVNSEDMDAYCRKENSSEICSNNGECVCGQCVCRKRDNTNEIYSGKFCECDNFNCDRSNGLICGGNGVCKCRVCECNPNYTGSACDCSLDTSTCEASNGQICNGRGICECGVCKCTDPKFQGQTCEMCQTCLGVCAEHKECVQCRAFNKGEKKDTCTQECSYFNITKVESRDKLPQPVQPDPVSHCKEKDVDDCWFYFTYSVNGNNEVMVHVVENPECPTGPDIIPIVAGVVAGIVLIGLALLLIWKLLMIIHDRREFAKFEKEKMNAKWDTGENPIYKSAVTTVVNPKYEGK
Sequence of Integrin beta-1 (Homo sapiens) + Integrin alpha-4 (Homo sapiens) (P13612 whole entry, looked up): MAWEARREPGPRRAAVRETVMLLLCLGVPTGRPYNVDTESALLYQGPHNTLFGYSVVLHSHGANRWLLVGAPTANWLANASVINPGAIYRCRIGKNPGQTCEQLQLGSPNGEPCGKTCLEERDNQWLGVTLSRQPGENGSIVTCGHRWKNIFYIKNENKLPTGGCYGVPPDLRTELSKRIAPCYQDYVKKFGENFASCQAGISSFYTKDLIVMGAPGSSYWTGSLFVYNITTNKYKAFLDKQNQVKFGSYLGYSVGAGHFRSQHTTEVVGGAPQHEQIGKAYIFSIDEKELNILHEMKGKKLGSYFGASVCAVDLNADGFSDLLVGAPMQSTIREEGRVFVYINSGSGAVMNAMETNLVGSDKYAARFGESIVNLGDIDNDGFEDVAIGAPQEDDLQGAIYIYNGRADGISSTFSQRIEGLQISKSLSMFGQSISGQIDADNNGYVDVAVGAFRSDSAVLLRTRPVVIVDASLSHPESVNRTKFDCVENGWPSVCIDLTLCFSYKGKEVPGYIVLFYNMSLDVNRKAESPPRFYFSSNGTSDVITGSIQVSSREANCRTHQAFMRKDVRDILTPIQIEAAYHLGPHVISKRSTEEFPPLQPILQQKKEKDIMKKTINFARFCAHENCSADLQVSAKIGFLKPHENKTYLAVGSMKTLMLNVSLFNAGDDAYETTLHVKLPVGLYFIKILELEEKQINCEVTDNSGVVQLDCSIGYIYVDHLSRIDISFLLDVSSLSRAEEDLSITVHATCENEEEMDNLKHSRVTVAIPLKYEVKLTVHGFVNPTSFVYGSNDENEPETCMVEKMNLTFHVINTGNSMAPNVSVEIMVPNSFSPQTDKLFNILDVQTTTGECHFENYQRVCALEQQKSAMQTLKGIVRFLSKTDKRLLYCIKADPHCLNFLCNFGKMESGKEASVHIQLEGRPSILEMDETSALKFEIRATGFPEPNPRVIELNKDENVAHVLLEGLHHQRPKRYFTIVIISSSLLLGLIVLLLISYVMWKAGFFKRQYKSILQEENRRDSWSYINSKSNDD
Sequence of AP-2 complex subunit beta (Homo sapiens) (P63010 whole entry, looked up, the tested form may be a part, one chain of several): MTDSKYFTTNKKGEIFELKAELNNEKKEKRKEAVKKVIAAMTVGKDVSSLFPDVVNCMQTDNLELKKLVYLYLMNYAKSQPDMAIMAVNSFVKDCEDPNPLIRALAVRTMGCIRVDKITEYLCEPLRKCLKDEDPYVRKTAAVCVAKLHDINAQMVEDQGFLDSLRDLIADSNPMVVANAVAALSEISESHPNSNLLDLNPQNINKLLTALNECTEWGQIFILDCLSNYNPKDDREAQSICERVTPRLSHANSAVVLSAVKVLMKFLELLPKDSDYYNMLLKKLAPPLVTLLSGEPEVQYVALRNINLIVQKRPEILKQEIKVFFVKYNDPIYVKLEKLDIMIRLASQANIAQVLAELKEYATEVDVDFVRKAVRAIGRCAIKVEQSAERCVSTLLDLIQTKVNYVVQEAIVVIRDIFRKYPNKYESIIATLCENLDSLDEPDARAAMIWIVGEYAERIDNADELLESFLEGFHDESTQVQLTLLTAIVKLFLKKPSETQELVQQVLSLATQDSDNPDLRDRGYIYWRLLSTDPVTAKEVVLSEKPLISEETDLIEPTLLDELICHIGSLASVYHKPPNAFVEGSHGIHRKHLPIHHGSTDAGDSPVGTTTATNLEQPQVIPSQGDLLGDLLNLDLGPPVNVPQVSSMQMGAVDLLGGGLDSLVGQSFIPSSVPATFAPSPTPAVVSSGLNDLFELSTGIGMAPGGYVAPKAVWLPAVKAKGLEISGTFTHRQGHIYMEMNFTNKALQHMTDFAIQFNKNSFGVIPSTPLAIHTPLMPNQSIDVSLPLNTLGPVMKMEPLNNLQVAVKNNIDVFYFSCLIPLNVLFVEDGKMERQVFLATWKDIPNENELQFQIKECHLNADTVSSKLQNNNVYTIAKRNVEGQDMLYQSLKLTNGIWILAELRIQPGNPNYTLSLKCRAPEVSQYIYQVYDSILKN

CC(C)Oc1ccc(C2CC(=O)N(c3ccc(C(=O)O)cc3)C2=O)cc1 (stereo not given)
57.7%: double positive events [6]
inactive: percent of DMSO control GFP [1] 98.1% | GFP response vs DMSO [2] 97.6% | percent response of DMSO control [3] 105% | GFP response vs DMSO [4] 137% | GFP response, % of DMSO [5] 122% | vesicle binding response [6] 178% | inhibition [7] 3.14% | superoxide response (% of plate) [8] 135% | aptamer binding inhibition [9] -4% | response [10] -19.8% | inhibition [11] -15% | response [12] -1.38% | binding (% of control) [13] 105% | efflux inhibition (fraction of control) [14] -0.04 | inhibition [15] -1% | differentiation response [16] -9.91%

O=C(NC(=S)N1CCCCC1)c1cccnc1
inactive: percent of DMSO control GFP [1] 102% | GFP response vs DMSO [2] 95.1% | percent response of DMSO control [3] 97.8% | GFP response vs DMSO [4] 108% | GFP response, % of DMSO [5] 99.4% | vesicle binding response [6] 95.6% | inhibition [7] 11% | superoxide response (% of plate) [8] 89.9% | aptamer binding inhibition [9] -3% | response [10] -0.16% | inhibition [11] -15.4% | response [12] -2.13% | binding (% of control) [13] 93.3% | efflux inhibition (fraction of control) [14] -0.07 | inhibition [15] -15% | differentiation response [16] 21.8%
60.8%: double positive events [6]

CCOc1ccc2nc(NC(=O)NC3CCCCC3)sc2c1
inactive: percent of DMSO control GFP [1] 104% | GFP response vs DMSO [2] 105% | percent response of DMSO control [3] 98.6% | GFP response vs DMSO [4] 107% | GFP response, % of DMSO [5] 107% | vesicle binding response [6] 215% | inhibition [7] -1.09% | superoxide response (% of plate) [8] 89.5% | aptamer binding inhibition [9] 4% | response [10] 3.3% | inhibition [11] 42.2% | response [12] -7.78% | binding (% of control) [13] 93.8% | inhibition [15] -4% | differentiation response [16] -3.11%
64.2%: double positive events [6]
active: efflux inhibition (fraction of control) [14] 0.8

COc1ccccc1/C=C/C(=O)c1c2c(c(C)[nH]c1=O)CCCC2
inactive: percent of DMSO control GFP [1] 97.8% | GFP response vs DMSO [2] 96.6% | percent response of DMSO control [3] 96.4% | GFP response vs DMSO [4] 104% | GFP response, % of DMSO [5] 114% | vesicle binding response [6] 192% | inhibition [7] 17.6% | superoxide response (% of plate) [8] 107% | aptamer binding inhibition [9] 8% | response [10] -4.6% | inhibition [11] 1.34% | binding (% of control) [13] 106% | efflux inhibition (fraction of control) [14] -0.13 | inhibition [15] 4% | differentiation response [16] 15.7%
active: response [12] 17.4%
65.9%: double positive events [6]

Cc1occc(=O)c1O
inactive: percent of DMSO control GFP [1] 92.4% | GFP response vs DMSO [2] 112% | percent response of DMSO control [3] 110% | GFP response vs DMSO [4] 71% | GFP response, % of DMSO [5] 86.1% | vesicle binding response [6] 198% | inhibition [7] -5.18% | superoxide response (% of plate) [8] 100% | aptamer binding inhibition [9] 1% | response [10] -9.02% | inhibition [11] -5.01% | response [12] -1.14% | binding (% of control) [13] 98.1% | efflux inhibition (fraction of control) [14] -0.06 | inhibition [15] 3% | differentiation response [16] -4.91%
65.3%: double positive events [6]

CC(/C=C1\SC(=O)N(CCCC(=O)O)C1=O)=C\c1ccccc1
59.5%: double positive events [6]
inactive: percent of DMSO control GFP [1] 105% | GFP response vs DMSO [2] 103% | percent response of DMSO control [3] 99% | GFP response vs DMSO [4] 124% | GFP response, % of DMSO [5] 99.3% | vesicle binding response [6] 161% | inhibition [7] 12.5% | superoxide response (% of plate) [8] 112% | aptamer binding inhibition [9] 2% | response [10] -6.06% | inhibition [11] 37.2% | response [12] -1.36% | binding (% of control) [13] 101% | efflux inhibition (fraction of control) [14] 0 | inhibition [15] 0% | differentiation response [16] 12.8%

CSCCC1NC2(C(=O)Nc3ccc(Cl)cc32)[C@@H]2C(=O)N(C3CCCC3)C(=O)[C@H]12 (stereo not given in full)
59.4%: double positive events [6]
inactive: percent of DMSO control GFP [1] 101% | GFP response vs DMSO [2] 109% | percent response of DMSO control [3] 103% | GFP response vs DMSO [4] 102% | GFP response, % of DMSO [5] 98.9% | vesicle binding response [6] 121% | inhibition [7] -37.3% | superoxide response (% of plate) [8] 94.5% | aptamer binding inhibition [9] 6% | response [10] -27.1% | inhibition [11] -6.32% | response [12] 1.16% | binding (% of control) [13] 109% | efflux inhibition (fraction of control) [14] -0.29 | inhibition [15] -10% | differentiation response [16] 1.28%

OCCC1CN(Cc2nc(-c3ccccc3)cs2)CCN1Cc1ccc(F)cc1 (stereo not given)
68.6%: double positive events [6]
inactive: percent of DMSO control GFP [1] 106% | GFP response vs DMSO [2] 98.7% | percent response of DMSO control [3] 115% | GFP response vs DMSO [4] 100% | GFP response, % of DMSO [5] 104% | vesicle binding response [6] 312% | inhibition [7] -6.45% | superoxide response (% of plate) [8] 103% | aptamer binding inhibition [9] 0% | response [10] 2.61% | inhibition [11] -6.97% | response [12] -2.6% | binding (% of control) [13] 100% | efflux inhibition (fraction of control) [14] 0.31 | inhibition [15] 9% | differentiation response [16] -6.03%

Cc1cc(O)c2/c(=N\N)c(-c3csc(C)n3)coc2c1
inactive: percent of DMSO control GFP [1] 105% | GFP response vs DMSO [2] 107% | percent response of DMSO control [3] 102% | GFP response vs DMSO [4] 106% | GFP response, % of DMSO [5] 110% | vesicle binding response [6] 96.1% | inhibition [7] 5.61% | superoxide response (% of plate) [8] 102% | aptamer binding inhibition [9] 3% | response [10] 2.22% | inhibition [11] -8.85% | response [12] -3.38% | binding (% of control) [13] 99.8% | efflux inhibition (fraction of control) [14] -0.16 | inhibition [15] 3% | differentiation response [16] -0.18%
56.7%: double positive events [6]

Clc1ccc2c(c1)CCc1cccnc1C2=C1CCNCC1
inactive: percent of DMSO control GFP [1] 101% | GFP response vs DMSO [2] 109% | percent response of DMSO control [3] 104% | GFP response vs DMSO [4] 93.3% | GFP response, % of DMSO [5] 97% | vesicle binding response [6] 1240% | inhibition [7] 3.7% | superoxide response (% of plate) [8] 98.7% | aptamer binding inhibition [9] 3% | response [10] 16.1% | inhibition [11] 13.9% | response [12] 1.57% | binding (% of control) [13] 103% | efflux inhibition (fraction of control) [14] -0.17 | inhibition [15] -15% | differentiation response [16] -4.64%
63.9%: double positive events [6]
